# Measurements published in PubChem BioAssay (Tox21).
# Values joined by “and” are separate entries in the source; they are usually repeats but may differ in a detail not shown here. Identical values can stand only once. Inconclusive results are not listed. A call without a number means that no potency is given here. Some compounds were tested as several samples or in several runs, with calls that do not always agree. Active and inactive are the calls of the source. Unless noted, calls come from the whole dose curve; as a rule, active = well fitted curve in the direction sought with a large enough effect in the repeat runs; inconclusive = weak or mixed curves; inactive = no such curve, though single readings can be large; an effect the other way counts as inactive or inconclusive.
# How the values were obtained:
# [1] = qHTS assay to identify small molecule antagonists of the glucocorticoid receptor (GR) signaling pathway - cell viability counter screen (AID 720693); note: nearly all actives have a fitted effect of over 55% in size; note: potency is the fitted concentration of half-maximal effect
# [2] = qHTS assay for identifying genotoxic compounds that show differential cytotoxicity against isogenic chicken DT40 cell lines with known DNA damage response pathways - wild type cell line (AID 743012); note: nearly all actives have a fitted effect of over 60% in size; note: potency is the fitted concentration of half-maximal effect
# Procedure, shortened: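 300 wt DT40 cells/well; cpd (DMSO) pintool-transferred after ~0.5 h at 37 C/5% CO2; 40 h incubation; CellTiter-Glo added, 30 min RT; luminescence read.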
# [3] = qHTS assay for identifying genotoxic compounds that show differential cytotoxicity against isogenic chicken DT40 cell lines with known DNA damage response pathways - Rev3 mutant cell line (AID 743014); note: nearly all actives have a fitted effect of over 55% in size; note: potency is the fitted concentration of half-maximal effect
# [4] = qHTS assay for identifying genotoxic compounds that show differential cytotoxicity against isogenic chicken DT40 cell lines with known DNA damage response pathways - Rad54/Ku70 mutant cell line (AID 743015); note: nearly all actives have a fitted effect of over 60% in size; note: potency is the fitted concentration of half-maximal effect
# [5] = qHTS assay to identify small molecule antagonists of the androgen receptor (AR) signaling pathway - cell viability counter screen (AID 743033; note: nearly all actives have a fitted effect of over 45% in size; note: potency is the fitted concentration of half-maximal effect)
# [6] = qHTS assay to identify small molecule antagonists of the androgen receptor (AR) signaling pathway using the MDA cell line - cell viability counter screen (AID 743041; note: nearly all actives have a fitted effect of over 45% in size; note: potency is the fitted concentration of half-maximal effect)
# Procedure, shortened: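 In this qHTS counter assay, fluorescence intensity after CellTiter-Fluor addition indicated viability of MDA-kb2 AR-luc cells given compounds and R1881 for 16 h at 37C.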
# [7] = biological target: Androgen receptor (Homo sapiens) (UniProt P10275); assay: qHTS assay to identify small molecule agonists of the androgen receptor (AR) signaling pathway (AID 743036; active = well fitted activation curve with a large enough effect in the signal ratio in the repeat runs, with a control signal flat, not every such curve was filed as active; the % refers to the signal ratio)
# Chain of Androgen receptor (Homo sapiens) (P10275 whole entry, looked up): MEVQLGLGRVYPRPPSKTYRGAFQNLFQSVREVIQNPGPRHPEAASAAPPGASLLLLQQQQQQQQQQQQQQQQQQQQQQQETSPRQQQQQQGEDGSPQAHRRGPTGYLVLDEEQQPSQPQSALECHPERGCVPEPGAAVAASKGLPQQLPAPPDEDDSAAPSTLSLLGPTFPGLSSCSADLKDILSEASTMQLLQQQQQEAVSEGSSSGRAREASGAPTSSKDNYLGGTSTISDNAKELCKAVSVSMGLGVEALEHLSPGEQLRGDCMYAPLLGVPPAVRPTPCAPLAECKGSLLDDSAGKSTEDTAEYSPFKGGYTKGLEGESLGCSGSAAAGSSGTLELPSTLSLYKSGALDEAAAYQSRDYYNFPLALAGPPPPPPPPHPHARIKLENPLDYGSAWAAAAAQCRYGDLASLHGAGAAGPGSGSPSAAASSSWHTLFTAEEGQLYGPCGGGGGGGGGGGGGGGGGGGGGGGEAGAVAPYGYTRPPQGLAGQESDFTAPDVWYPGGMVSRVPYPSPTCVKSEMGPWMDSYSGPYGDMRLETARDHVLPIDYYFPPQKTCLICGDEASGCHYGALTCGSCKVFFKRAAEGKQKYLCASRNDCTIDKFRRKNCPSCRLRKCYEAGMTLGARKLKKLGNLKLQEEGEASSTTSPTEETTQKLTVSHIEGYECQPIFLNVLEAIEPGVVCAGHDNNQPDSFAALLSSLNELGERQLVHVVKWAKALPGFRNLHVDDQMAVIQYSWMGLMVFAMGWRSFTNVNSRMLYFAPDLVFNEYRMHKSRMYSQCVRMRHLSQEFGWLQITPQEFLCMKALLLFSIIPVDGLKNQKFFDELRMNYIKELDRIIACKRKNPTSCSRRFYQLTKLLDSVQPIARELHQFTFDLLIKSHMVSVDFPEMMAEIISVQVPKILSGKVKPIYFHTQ
# Procedure, shortened: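 Activation was read as beta-lactamase FRET signal from LiveBLAzer B/G substrate, added for 2 h at room temperature. Before that, GeneBLAzer AR-UAS-bla GripTite (HEK293) cells had 16 h compound exposure at 37C.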
# [8] = biological target: Androgen receptor (Homo sapiens) (UniProt P10275); assay: qHTS assay to identify small molecule agonists of the androgen receptor (AR) signaling pathway using the MDA cell line (AID 743040; note: nearly all actives have a fitted effect of over 20% in size)
# Procedure, shortened: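 Cell-based luciferase reporter: MDA-kb2, MMTV promoter (AR + GR response elements). 16 h compound exposure at 37C; ONE-Glo, 30 min RT, luminescence.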
# [9] = biological target: Androgen receptor (Homo sapiens) (UniProt P10275); assay: qHTS assay to identify small molecule antagonists of the androgen receptor (AR) signaling pathway (AID 743035; active = well fitted inhibition curve with a large enough effect in the signal ratio in the repeat runs, not every such curve was filed as active; the % refers to the signal ratio; note: potency is the fitted concentration of half-maximal effect)
# Procedure, shortened: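 In this cell-based reporter screen, compounds were tested in concentration series against R1881-activated HEK293 cells expressing beta-lactamase under UAS control; after 16 h at 37C, FRET substrate was added and fluorescence read 2 h later.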
# [10] = biological target: Androgen receptor (Homo sapiens) (UniProt P10275); assay: qHTS assay to identify small molecule antagonists of the androgen receptor (AR) signaling pathway using the MDA cell line (AID 743042; note: nearly all actives have a fitted effect of over 55% in size; note: potency is the fitted concentration of half-maximal effect)
# Procedure, shortened: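 MDA-kb2 cells (human breast carcinoma, stably carrying an MMTV-luciferase reporter responsive to AR and GR) were plated at 3,000 cells/well and preincubated 5 hr at 37C, then given compound plus R1881 agonist for 16 h. ONE-Glo luminescence was read.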
Compound,Potency [1],Potency [2],Potency [3],Potency [4],Potency [5],Potency [6],outcome [7],Potency [8],Potency [9],Potency [10]
N#CCc1ccccc1,inactive,inactive,inactive,inactive,inactive,inactive,–,–,–,–
CCOP(=O)(OCC)Oc1ccc([N+](=O)[O-])cc1,inactive,inactive,inactive,inactive,inactive,inactive,–,–,–,–
O=C1CN=C(c2ccccc2)c2cc(Cl)ccc2N1CC1CC1,inactive,18.8 µM (active),29.8 µM (active) and 64.2 µM (active),26.6 µM (active),inactive,inactive,–,–,–,–
CCCCCCCCOC(=O)c1ccc(C(=O)OCCCCCCCC)c(C(=O)OCCCCCCCC)c1,inactive,inactive,inactive,inactive,inactive,inactive,–,–,–,–
[O-][Cl+]O,inactive,inactive,inactive,inactive,inactive,inactive,–,–,–,–
CN1C(=O)NC(=O)C(C)(C2=CCCCC2)C1=O (configuration not stated),inactive,inactive,inactive,inactive,inactive,inactive,–,–,–,–
[CH3][Sn]([CH3])([Cl])[Cl],inactive,54.5 µM (active),62.1 µM (active) and 27.3 µM (active),48.6 µM (active),inactive,inactive,–,–,–,–
COc1nn(C(=O)NS(=O)(=O)c2ccccc2OC(F)(F)F)c(=O)n1C,inactive,inactive,inactive,inactive,inactive,inactive,–,–,–,–
CCN(C)N=O,inactive,inactive,inactive,inactive,inactive,inactive,–,–,–,–
C=CC(=O)OC,inactive,inactive,inactive,inactive,inactive,inactive,–,–,–,–
CN1[C@@H]2CC[C@H]1CC(OC(=O)c1cc(Cl)cc(Cl)c1)C2 (some centres not stated),inactive,3.76 µM (active),2.98 µM (active),5.96 µM (active),inactive,inactive,–,–,–,–
CCOP(O)OCC,inactive,inactive,inactive,inactive,inactive,inactive,–,–,–,–
COC(C)(C)CCC[C@H](C)C/C=C/C(C)=C/C(=O)OC(C)C,inactive,21.7 µM (active),24.3 µM (active),19.3 µM (active),–,–,inactive,inactive,–,–
CS/C(C)=N/OC(=O)N(C)SN(C)C(=O)O/N=C(\C)SC,inactive,6.86 µM (active),17.2 µM (active),15.4 µM (active),–,inactive,inactive,inactive,inactive,inactive
C=CC(=O)OC(C)(C)C,inactive,inactive,inactive,inactive,inactive,inactive,–,–,–,–
C[C@@H]1CC[C@H]2[C@@H](C)C(=O)O[C@@H]3O[C@@]4(C)CC[C@@H]1[C@]32OO4,inactive,0.422 µM (active),0.473 µM (active),0.237 µM (active),–,–,inactive,inactive,1.69 µM (active),1.33 µM (active)
CCCCOC(=O)c1ccccc1C(=O)OCc1ccccc1,inactive,inactive and 48.6 µM (active),inactive,51.4 µM (active),inactive,inactive,–,–,–,–
CCOc1nc(F)cc2nc(S(=O)(=O)Nc3c(Cl)cccc3Cl)nn12,inactive,inactive,inactive,inactive,inactive,inactive,–,–,–,–
O=C(O)COc1ccc(Cl)cc1,inactive,inactive,inactive,inactive,inactive,inactive,–,–,–,–
Clc1cccc2ccccc12,inactive,inactive,inactive,inactive,inactive,inactive,–,–,–,–
Cn1cc[n+](C)c1 (tested in a mixture with another compound),inactive,inactive,inactive,inactive,inactive,inactive,–,–,–,–

Compound,Potency [1],Potency [2],Potency [3],Potency [4],Potency [5],Potency [6],outcome [7],Potency [8],Potency [9],Potency [10]
Oc1ccc(Cl)c(Cl)c1Cl,inactive,inactive,inactive,inactive,–,inactive,–,–,–,–
CCCCC(CC)COP(=O)(Oc1ccccc1)Oc1ccccc1 (configuration not stated),inactive,inactive,48.6 µM (active),–,inactive,inactive,inactive,inactive,inactive,inactive
O=S1OC[C@@H]2[C@H](CO1)[C@]1(Cl)C(Cl)=C(Cl)[C@@]2(Cl)C1(Cl)Cl (some centres not stated),inactive,24.3 µM (active),27.3 µM (active),30.6 µM (active),–,inactive,inactive,inactive,–,–
CCCN(CCCl)c1c([N+](=O)[O-])cc(C(F)(F)F)cc1[N+](=O)[O-],inactive,inactive,inactive,inactive,inactive,inactive,–,–,–,–
CCCCc1c(C)nc(NCC)nc1OS(=O)(=O)N(C)C,inactive,15.4 µM (active),19.3 µM (active),15.4 µM (active),inactive,inactive,–,–,–,–
CNP(=O)(OC)Oc1ccc(C(C)(C)C)cc1Cl (configuration not stated),inactive,13.7 µM (active),19.3 µM (active),21.7 µM (active),–,inactive,–,–,–,–
Clc1cccc(SC2CCNCC2)n1,inactive,inactive,inactive,–,inactive,–,–,–,–,–
C#CCOC(C(=O)OCCN(C)C)(c1ccccc1)c1ccccc1,inactive,inactive,inactive,inactive,inactive,inactive,–,–,–,–
COP(=S)(Oc1cc(Cl)c(Br)cc1Cl)c1ccccc1 (configuration not stated),inactive,inactive,inactive,–,inactive,inactive,–,inactive,–,inactive
COc1ccc(-c2ccccc2)cc1NNC(=O)OC(C)C,inactive,63.7 µM (active),71.5 µM (active),28.4 µM (active),–,inactive,–,inactive,51 µM (active),71.5 µM (active)
C(=NC1CCCCC1)=NC1CCCCC1,inactive,inactive and 15.4 µM (active),inactive and 21.7 µM (active),inactive and 3.06 µM (active),inactive,inactive,–,–,–,–
CC(=O)CCC(C)=O,inactive,inactive,inactive,inactive,inactive,inactive,–,–,–,–
CCC(COC(=O)c1cc(OC)c(OC)c(OC)c1)(c1ccccc1)N(C)C (configuration not stated),inactive,5.96 µM (active),3.35 µM (active),6.68 µM (active),inactive,inactive,–,–,–,–
Clc1ccc(C2(Cn3cncn3)CC(Br)CO2)c(Cl)c1 (configuration not stated),inactive,8.58 µM (active),8.58 µM (active),12.1 µM (active),–,inactive,–,–,–,–
CC(Cl)C(C)Cl (configuration not stated),inactive,inactive,inactive,inactive,inactive,inactive,–,–,–,–
O=C(OC1CCCCC1)c1ccccc1C(=O)OC1CCCCC1,inactive,28.8 µM (active),22.9 µM (active),25.7 µM (active),–,inactive,–,–,–,–
CCCCCCC#N,inactive,inactive,inactive,inactive,inactive,inactive,–,–,–,–
CC(C)N(C(=O)COc1nnc(C(F)(F)F)s1)c1ccc(F)cc1,inactive,15.4 µM (active),13.7 µM (active),15.4 µM (active),–,inactive,–,–,–,–
COP(=O)(OC)O/C(=C/Cl)c1cc(Cl)c(Cl)cc1Cl,inactive,64.6 µM (active),28.8 µM (active),64.6 µM (active),–,inactive,inactive,inactive,18.4 µM (active),72.4 µM (active)
CCOP(=O)(OCC)SCCSCC,inactive,inactive,inactive,inactive,inactive,inactive,–,–,–,–
O=C(CBr)OCc1ccccc1,inactive,inactive,inactive,inactive,inactive,inactive,–,–,–,–

Compound,Potency [1],Potency [2],Potency [3],Potency [4],Potency [5],Potency [6],outcome [7],Potency [8],Potency [9],Potency [10]
CNC(C)Cc1ccccc1OC (configuration not stated),inactive,inactive,inactive,inactive,inactive,inactive,–,–,–,–
CC(C)(Cl)[N+](=O)[O-],inactive,inactive,inactive,inactive,inactive,inactive,–,–,–,–
C=CC(=O)OCC(C)O (configuration not stated),inactive,inactive,inactive,inactive,inactive,inactive,–,–,–,–
CCOP(=O)(OCC)O/C(=C/Cl)c1ccc(Cl)cc1Cl,inactive,11.9 µM (active) and 15.4 µM (active),23.7 µM (active) and 27.3 µM (active),23.7 µM (active) and 27.3 µM (active),inactive,inactive,–,–,–,–
O=C(O)CC(Cl)C(=O)O (configuration not stated),inactive,–,inactive,inactive,inactive,inactive,–,–,–,–
O=[N+]([O-])c1cc(C(F)(F)F)cc([N+](=O)[O-])c1Cl,inactive,–,inactive,inactive,inactive,43.5 µM (active),–,–,–,–
CCc1ccc(C(=O)NN(C(=O)c2cc(C)cc(C)c2)C(C)(C)C)cc1,inactive,–,27.3 µM (active),27.3 µM (active),inactive,inactive,–,–,–,–
CCCCCCCCCCOC(=O)c1ccccc1C(=O)OCCCCCCCCCC,inactive,–,inactive,inactive,inactive,inactive,inactive,inactive,–,–
CCOC(=O)COc1cc(-c2nn(C)c(OC(F)F)c2Cl)c(F)cc1Cl,inactive,–,inactive,43.3 µM (active),inactive,inactive,–,inactive,–,inactive
C=CCC1([C@H](C)CCC)C(=O)NC(=O)NC1=O,inactive,–,inactive,inactive,inactive,inactive,–,–,–,–
NCCCNCCCN,inactive,–,55.3 µM (active),62.1 µM (active),49.7 µM (active),–,–,inactive,–,inactive
NCC(CC(=O)O)c1ccc(Cl)cc1 (configuration not stated),inactive,–,inactive,inactive,inactive,inactive,–,–,–,–
CCOP(=S)(OCC)Oc1nc(Cl)c(Cl)cc1Cl,inactive,–,inactive,inactive,inactive,inactive,inactive,inactive,–,inactive
c1ccc(C2CC2)c(OCC2=NCCN2)c1,inactive,inactive,–,inactive,inactive,inactive,inactive,inactive,inactive,inactive
CCCCCCCCCC(=O)O[C@H]1CC[C@H]2[C@@H]3CCC4=CC(=O)CC[C@@H]4[C@H]3CC[C@]12C,inactive,inactive,–,inactive,inactive,inactive,–,–,–,–
NS(=O)(=O)C(F)(F)C(F)(F)C(F)(F)C(F)(F)C(F)(F)C(F)(F)C(F)(F)C(F)(F)F,54.9 µM (active),54.5 µM (active),34.4 µM (active),–,inactive,–,–,inactive,–,68.6 µM (active)
COC(=O)c1cncn1C(C)c1ccccc1 (configuration not stated),inactive,–,inactive,inactive,inactive,inactive,–,–,–,–
C=CCCl,inactive,inactive,–,inactive,inactive,inactive,–,–,–,–
C/C=C/C=O,inactive,–,inactive,inactive,inactive,inactive,–,–,–,–
N#C/C(N)=C(/N)C#N,inactive,inactive,–,inactive,inactive,inactive,–,–,–,–
COC(=O)C(Cl)C(=O)OC,inactive,–,inactive,inactive,inactive,inactive,–,–,–,–
